Screens (PubChem)
A selection: hits, their analogues and other compounds. The true share with any hit is near 2.5%.
EWS-Fli block: blocks EWS/Fli oncoprotein-driven transcription. A673 NR0B1-luciferase reporter, viability-normalised. inhibition, % at 12.6 µM. 0.67% of 350,000 active;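 active = mean inhibition of at least 50% after viability correction, with every replicate also passing that limit; inconclusive = mean reaches 50% but only one of two replicates passes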;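 note: firefly luciferase signal divided by Alamar Blue viability fluorescence both relative to DMSO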
Env fusion inh: HIV envelope-mediated fusion inhibition. HeLa-JRFL Env/CEM21 cell fusion, luciferase. 1.1% of 360,000 active. inhibition, % at 12.3 µM. AID 651610;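 active = mean replicate inhibition score of at least 50 and every replicate individually at or above 50; inconclusive = only one of the two criteria met; inactive = mean below 50 and not all replicates reaching 50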;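 note: 0% = plate neutral controls and 100% = maraviroc near 300 nM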
FXN GAA850 act: frataxin GAA850 promoter activation. HEK293 lucGAA850 FXN promoter luciferase reporter, 24 h; percent of 10 µM SAHA response. activation, % at 6 µM. 0.56% of 360,000 active. AID 540364;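 active = activation above the average of all compounds screened plus 3 SD, cutoff fixed separately per campaign, cut at about 7.5% in these data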;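 note: 0% = DMSO wells and 100% = 10 µM SAHA wells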
CFTR F508del cor: CFTR F508del correction in bronchial cells; CFBE cells, YFP halide quenching; stimulated with forskolin plus potentiator P3; % fluorescence drop versus neutral controls; activity (quench increase), % at 7.58 µM; 0.36% of 350,000 active;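 active = mean added fluorescence quench of at least 8% versus neutral control, with both replicates also reaching 8%; inconclusive = only one of the mean or replicate conditions met; inactive = mean below 8% and not both replicates reaching 8%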;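 note: cells transiently co-express mutant CFTR-F508del with the halide-sensitive YFP; corrector assay measuring rescue of mutant channel to the surface after 24 h compound exposure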
PAX8 inh HTS: lowers PAX8-driven luciferase in RMG-I cells | RMG-I TPO-luciferase reporter, SteadyGlo, 24 h | inhibition, % at 12.6 µM | 1.2% of 360,000 active;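 active = mean replicate inhibition at least 60% with every replicate also reaching 60%; inconclusive = only one of the two criteria is met; inactive = mean below 60% and not all replicates reaching 60%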;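 note: luciferase light reporting Pax8 driven TPO promoter activity; plate controls were median of neutral control wells for no effect and mitoxantrone controls for full effect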
The depositor's hits bear a star; ? = inconclusive; . = no result shown; ! = not confirmed by another sample; [ ] = remark or other dose.

SMILES	EWS-Fli block	Env fusion inh	FXN GAA850 act	CFTR F508del cor	PAX8 inh HTS
CC(=O)Nc1ccc2c(c1)C(=O)N(C)[C@H]1CC[C@H](CC(=O)N3CCc4ccccc4C3)O[C@H]1CO2	7.2	7.2[16.7 µM]	.	-5.1	-4.4
CC(/C=C1\SC(=O)N(CC(=O)Nc2ccc(O)cc2)C1=O)=C\c1ccccc1	12.3	.	-4.1	-2.0	87.1*
CO[C@H]1CC[C@H]2CCOc3ccc(C#N)cc3C(=O)N(C)C[C@@H](OC)[C@@H](C)C(=O)N(C)C[C@H]1O2	-0.5	18.7[16.7 µM]	.	.	-2.2
CCCC(=O)N1CC2(C1)CN(S(C)(=O)=O)[C@H](CO)c1c2c2ccc(OC)cc2n1C	-11.8	.	.	-3.6	17.9
Cc1ccc(S(=O)(=O)Nc2ccc3c(c2)C(=O)N([C@@H](C)CO)C[C@H](C)[C@@H](CN(C)C(=O)Nc2ccc(C(F)(F)F)cc2)OCCCC[C@@H](C)O3)cc1	9.2	-10.3[16.7 µM]	.	-0.8	74.7*
O=C(CC1CC1)Nc1ccc2c(c1)[C@H]1C[C@@H](CC(=O)N3CCOCC3)O[C@H](CO)[C@H]1O2	0.8	.	.	-1.9	-2.7
O=S1(=O)CCN(C(CO)c2ccccc2)CC1 (centres undefined)	2.1	-17.4	1.9	10.2*	4.0
CCOc1ccc(NC(=O)Nc2cc(OCC(F)(F)F)cc(OCC(F)(F)F)c2)cc1	16.9	?	-4.5	0.0	87.2*
O=C(C[C@@H]1C[C@@H]2c3cc(NC(=O)Nc4ccccc4)ccc3O[C@@H]2[C@H](CO)O1)NCc1ccncc1	-4.9	-8.0[16.7 µM]	.	2.9	2.1
Cc1cccc(-c2ccc(C3[C@H]4CNC[C@@H]3N4CC3CCOCC3)cc2)c1 (some centres undefined)	9.5	.	.	2.4	-1.5
CC(C)(C)C(=O)Cn1ncc(N2CCCC2)c(Br)c1=O	.	.	1.4	.	.
Cc1noc(C)c1S(=O)(=O)Nc1ccc2c(c1)C(=O)N([C@H](C)CO)C[C@@H](C)[C@H](CN(C)C(=O)Nc1ccc(C(F)(F)F)cc1)OCCCC[C@@H](C)O2	11.6	-51.9[16.7 µM]	.	0.0	86.6*
N#Cc1ccccc1Sc1ccccc1C(=O)OCC(=O)NC12CC3CC(CC(C3)C1)C2	.	13.5	2.1	.	-3.2
COc1ccc(Nc2ccc(C(F)(F)F)cc2[N+](=O)[O-])cn1	8.5	59.3*	0.7	-1.0	18.2
COc1ccc(Cl)cc1S(=O)(=O)N1CCN=C1C	5.8	34.4*	-0.1	-0.4	3.7
CCC(=O)N1[C@H](CN(CC)C(C)=O)[C@@H](c2ccc(-c3ccccc3)cc2)[C@@H]1CO	-6.0	.	.	8.9*	-19.4
COc1cc(NC(=O)c2cnc(NCc3ccccc3)nc2C)cc(OC)c1OC	7.3	28.5	-1.4	1.6	21.1
O=S1(=O)N=C(Nc2ccc(O)cc2)c2ccccc21	-0.2	13.3	1.1	-1.6	-11.1
C[C@@H]1CCCCO[C@@H](CN(C)C(=O)Nc2cccc3ccccc23)[C@H](C)CN([C@@H](C)CO)C(=O)c2cc(NS(=O)(=O)c3ccc(Cl)cc3)ccc2O1	-1.0	-9.4[16.7 µM]	.	3.9	40.3
CCOc1cc2c(c3c1C(c1ccccc1)N(S(=O)(=O)c1ccc(C)cc1)C3)C(=O)C=CC2=O (centres undefined)	62.3*	-85.8	.	1.1	5.2
CO[C@H]1CN(C)C(=O)c2cc(NC(=O)C3CC3)ccc2OC[C@@H](C)N(C(C)=O)C[C@H]1C	-1.0	.	.	-0.6	9.3
Cn1c(CCN2CCN(c3ccccn3)CC2)nc2cc(NC(=O)COc3ccccc3)ccc21	.	6.9	-1.6	-1.1	66.3*
N#Cc1ccc(-c2ccc(C3[C@@H]4CN(C(=O)C5CCCC5)C[C@H]3N4)cc2)cc1 (some centres undefined)	2.9	.	.	1.0	.
O=C(C1CC1)N1C[C@@H]2N[C@H](C1)C2c1ccc(-c2cccc(F)c2)cc1 (some centres undefined)	5.7	.	.	1.6	82.7*!
O=C(C[C@@H]1CC[C@H]2[C@@H](COC[C@H](O)CN2C(=O)c2ccccc2F)O1)NCc1ccc(Cl)cc1	7.3	.	.	1.8	-1.1
SMILES	EWS-Fli block	Env fusion inh	FXN GAA850 act	CFTR F508del cor	PAX8 inh HTS
Cn1c(=N)n(CC(=O)c2ccc(F)cc2)c2ccccc21	77.6*	-31.2	-5.0	1.4	-49.3
COC(=O)c1cc2c(c3c4cc(F)ccc4n(S(=O)(=O)c4ccccc4)c13)C(=O)N(Cc1ccc(C(F)(F)F)cc1)C2	7.2	18.5	.	-3.7	4.7
CCCc1cn(CC[C@H]2CC[C@@H](NC(=O)C3CCC3)[C@H](CO)O2)nn1	-0.1	10.2[16.7 µM]	.	-1.8	-6.2
CC(C)(C)c1nnc(N/N=C/c2cc(Br)ccc2O)n(N)c1=O	.	3.6	-13.9	.	60.6*
Cc1ccc(/C=C2\SC(=S)N(CCCC(=O)Nc3ccccc3C(=O)O)C2=O)cc1	35.4	67.9*	-8.5	-0.7	12.1
C=C(C(=O)c1ccccc1)C(C)CC(=O)c1ccccc1 (centres undefined)	.	-12.4	-8.8	.	61.6*
N#C/C(=C(/O)c1ccc(Br)s1)c1nc2ccccc2[nH]1	27.5	-8.4	-2.5	10.0*	24.3
O=C(CC1CC1)Nc1ccc2c(c1)[C@H]1C[C@H](CC(=O)NC3CCCCC3)O[C@@H](CO)[C@H]1O2	2.3	-12.3[16.7 µM]	.	-1.7	7.8
Cc1ccc(S(=O)(=O)Nc2ccc3c(c2)C(=O)N([C@H](C)CO)C[C@H](C)[C@@H](CN(C)C(=O)Nc2c(C)noc2C)OCCCC[C@H](C)O3)cc1	0.5	-9.5[16.7 µM]	.	0.5	-6.9
CO[C@@H]1CN(C)C(=O)c2cc(NC(=O)c3ccccc3)ccc2OC[C@@H](C)N(C(=O)CN(C)C)C[C@H]1C	-1.9	.	.	-2.2	.
CC(=O)Nc1cc2ccccc2oc1=O	-9.4	-11.1	1.3	-3.4	-19.0
COc1ccc(C(CCNC(C)c2ccccc2)c2ccc(F)cc2)cc1 (centres undefined)	.	35.2	-4.0	.	81.2*
O=C(Nc1nc(-c2cccs2)c(-c2cccs2)s1)C1(c2ccccc2)CC1	5.1	.	0.5	3.0	102.4*
C[C@H](CO)N1C[C@H](C)[C@H](CN(C)Cc2ccc3c(c2)OCO3)OCCCC[C@H](C)Oc2ccc(NC(=O)Nc3cccc4ccccc34)cc2C1=O	-2.9	38.1[16.7 µM]	.	5.6	33.9
CN1c2ccc(C#Cc3ccc(F)cc3)cc2[C@H]2[C@H](CCN2S(=O)(=O)c2ccccc2F)[C@@H]1CO	7.5	.	.	0.7	2.9
C[C@H]1CN([C@@H](C)CO)C(=O)Cc2cc(NC(=O)NC3CCCCC3)ccc2O[C@H]1CN(C)Cc1ccc(-c2ccccc2)cc1	10.2	16.1[16.7 µM]	.	-2.6	103.2*
COc1ccc2c3c([nH]c2c1)[C@@H](CO)N(Cc1ccccc1F)CC31CN(C(=O)C2CCCC2)C1	22.6	.	.	3.5	16.8
Cc1noc(C)c1S(=O)(=O)Nc1ccc2c(c1)C(=O)N([C@H](C)CO)C[C@@H](C)[C@H](CN(C)Cc1ccc(C(F)(F)F)cc1)OCCCC[C@H](C)O2	.	28.1[16.7 µM]	.	0.0	71.9*
C#C[C@]1(O)CC[C@H]2[C@@H]3CCc4cc(OC5CCCC5)ccc4[C@H]3CC[C@@]21C	-1.2	13.8	1.6	8.7*	3.8
